For one assay, the target named is SMYD3. Put plainly: pooled miR-30 sensor sort-seq; sequence = guide strand. Particulars: shRNA.
With TTGAACACAATCGAACAGTTGG, the sensor-assay potency score (higher = more potent) came to 0.615.

As for TAGAATCAAATCTTCAATCAGG, the sensor-assay potency score (higher = more potent) was -0.0994.

Sequence TTGAACTTCCTTCCATACTTGC showed a sensor-assay potency score (higher = more potent) of -0.357.

Turning to TAGCACTACAGTATTTGGCGAC, the sensor-assay potency score (higher = more potent) was found to be 0.0593.

For the sequence TTTTTCTGACACTTAGCACTAC, the sensor-assay potency score (higher = more potent) was -0.019.

With TAGCATATCAGCATCCTTGTCC, the sensor-assay potency score (higher = more potent) worked out at 0.139.

Take TAGGCCAACACCAACTTCCTGC: the sensor-assay potency score (higher = more potent) amounted to 0.026.

In the case of TTTACCTACACAAACACGGAAC, the sensor-assay potency score (higher = more potent) was -0.662.

As to TTTTCTGACACTTAGCACTACA, the sensor-assay potency score (higher = more potent) is -0.327.

Sequence TAATATTTGACTCCAGATCATA showed a sensor-assay potency score (higher = more potent) of -1.27.

On to TTCTTCTAAAAGTAGAATCAAA, for which the sensor-assay potency score (higher = more potent) was -1.27.

The next assay concerns the target SNAP23. Described as above. Particulars: shRNA.
Regarding TTAGATACTACATTGCAAGGTG, the sensor-assay potency score (higher = more potent) came to 0.78.

In the case of TTGGTTGCTGAAGCTGACCATT, the sensor-assay potency score (higher = more potent) is -0.861.

TTGGTGTCAGCCTTGTCTGTGA returned a sensor-assay potency score (higher = more potent) of 0.24.

In turn, TATAACTGCAACTTAAATCAAA returned a sensor-assay potency score (higher = more potent) of -0.858.

For TTATTTGTGGATTTTGAGCATC, the sensor-assay potency score (higher = more potent) is -0.871.

In turn, TAATCTGGTGAGCTCTCTGTTG came in with a sensor-assay potency score (higher = more potent) of -0.844.

TTAGTTATGCTATTACATGGGC showed a sensor-assay potency score (higher = more potent) of -0.215.

The sequence TTTTACTGAGGTAACAACCTCT gave a sensor-assay potency score (higher = more potent) of 0.719.

In turn, TTGAGTCAGGTTCTCTTCCATT displayed a sensor-assay potency score (higher = more potent) of -1.05.

In turn, TTGTTCCTTTTGTTCATCCAGC yielded a sensor-assay potency score (higher = more potent) of -0.861.

Regarding TTCTTTGTTCTATTACATGGGC, the sensor-assay potency score (higher = more potent) is -0.51.

TAATGTATCCACCACTGGCTGC: the sensor-assay potency score (higher = more potent) was -0.654.

For a further assay, the target named is SNAPC2. The assay is described as above. The conditions noted are these: shRNA.
In turn, TCAGGGGACAGATCCCAGCTGC had a sensor-assay potency score (higher = more potent) of -0.373.

In the case of TCAGCTGCTGAGAGCTCGGGGC, the sensor-assay potency score (higher = more potent) is -1.02.

In turn, TATCTTCTCAGCCAGATCCGTC came in with a sensor-assay potency score (higher = more potent) of -0.959.

In turn, TGTAGATCTTCTCAAAGTCCAC came in with a sensor-assay potency score (higher = more potent) of -0.752.

For the sequence AGTACTTGTAGATCTTCTCAAA, the sensor-assay potency score (higher = more potent) was -1.85.

The sequence TTATCTTCTCAGCCAGATCCGT returned a sensor-assay potency score (higher = more potent) of -0.528.

With TTTCAGTTCGCTGTGCTCGGCC, the sensor-assay potency score (higher = more potent) was -0.483.

For the sequence AAGTGACATGAGCAGGTCGAGG, the sensor-assay potency score (higher = more potent) is -1.64.

In turn, TTCAGTGGAGGGACCAGCCGAC came in with a sensor-assay potency score (higher = more potent) of -0.383.

Consider TTCTCAGCCAGATCCGTCCAGA, for which the sensor-assay potency score (higher = more potent) was -0.94.

Turning to TAGATCTTCTCAAAGTCCACAG, the sensor-assay potency score (higher = more potent) is -0.173.

In the case of AAGTACTTGTAGATCTTCTCAA, the sensor-assay potency score (higher = more potent) was determined as 0.257.

A further assay deals with SNCG. The description is as above. Particulars: shRNA.
Regarding TGCTTGGTCTTTTCCACCGCAC, the sensor-assay potency score (higher = more potent) was -1.01.

In turn, ACAACATTCTCCTTGGTCTTGG registered a sensor-assay potency score (higher = more potent) of -0.611.

Take TACAACATTCTCCTTGGTCTTG: the sensor-assay potency score (higher = more potent) is -0.826.

Turning to TGGTCTTCTCAGCTGCTTCCGT, the sensor-assay potency score (higher = more potent) was -1.23.

Turning to TTGGATGCCACACCCTCCTGTT, the sensor-assay potency score (higher = more potent) was -1.09.

(Values after the OligoGym collection.)
Note: reference of the scale not given here.
